The record followed here is PubChem BioAssay (NCATS).

Experiment [1] concerns Nanoluciferase (engineered Oplophorus gracilirostris luciferase). Nature of the experiment: Primary Nanoluciferase (NLuc) qHTS assay for identification of artifact compounds. (AID 1845222). Note: series mostly up to about 54 µM. The essentials:
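Luminescence from secreted NLuc (filtered, 1:55-diluted S16 cell medium) read 5 min after Nano-Glo substrate; compounds preincubated 15 min, RT. Hill fits of inhibition normalized to DMSO and no-enzyme.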
On the technique in general: qHTS replaces the single test concentration by a dilution series.

Experiment [2] in a line: Primary redox qHTS assay for identification of artifact compounds. (AID 1845223). In short, it runs like this: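 Redox-cycling detection via DTT (250 uM final) oxidation coupled to Amplex Red (25 uM)/HRP (250 mU/mL) in HBSS. 15 min preincubation plus 30 min after DTT, room temperature. Ex/Em 525/598 nm; 4-parameter Hill fit against DMSO and 10 uM DA3003.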
Experiment [3] has as its target Cytochrome P450 3A4 (Homo sapiens) (UniProt P08684). Nature of the experiment: qHTS for inhibitors of CYP3A4 against the NCATS DSHEA and TCM libraries (AID 1919971).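 Note: inhibition lowers luminescence from luciferin made by CYP3A4.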 In short, it runs like this:
(§1)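 Concentration-response screening with isoform-matched pro-luciferin substrates. The CYP reaction was initiated by NADPH regenerating solution and ran 30-45 min in darkness at room temperature.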

Experiment [4] deals with Cytochrome P450 2D6 (Homo sapiens) (UniProt P10635). Briefly: qHTS for inhibitors of CYP2D6 against the NCATS DSHEA and TCM libraries (AID 1919972). The essentials:
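CYP2D6 enzyme with pro-luciferin substrate in manufacturer buffer (typically 100 mM KPO4), preincubated 15 min RT with substances (most at 19.5 nM upward); NADPH regeneration system (1x) started 30–45 min RT reaction; P450-Glo luminescence read after 30 min; quinidine as intraplate control.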

In experiment [5] the target is Cytochrome P450 2C9 (Homo sapiens) (UniProt P11712). Nature of the experiment: qHTS for inhibitors of CYP2C9 against the NCATS DSHEA and TCM libraries (AID 1919973).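 Note: luminogenic pro-luciferin CYP2C9 substrate turned into luciferin with NADPH regeneration; series mostly up to about 34 µM.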 The essentials:
as §1

Experiment [6] concerns the target Cytochrome P450 2C19 (Homo sapiens) (UniProt P33261). Briefly: qHTS for inhibitors of CYP2C19 against the NCATS DSHEA and TCM libraries (AID 1919974).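 Note: luminescence from luciferin released by CYP2C19 oxidation of a pro-luciferin substrate.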 The essentials: as §1
Experiment [7] can be described thus: KB-3-1 P-gp reporter qHTS against the NCATS DSHEA and TCM libraries (AID 1919975). In short, it runs like this: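 Parental KB-3-1 human cervical adenocarcinoma cells (500 cells/well, DMEM + 10% FBS) were treated with substances for ~72 h at 37C; viability was read by CellTiter-Glo luminescence.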
Experiment [8] deals with Cytochrome P450 1A2 (Homo sapiens) (UniProt P05177). Briefly: qHTS for inhibitors of CYPIA2 against the NCATS DSHEA and TCM libraries (AID 1919976).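 Note: light from luciferin formed by CYP1A2 from a pro-luciferin substrate; series mostly up to about 37 µM.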 The essentials:
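Enzyme and pro-luciferin substrate, or substrate alone as no-enzyme background, are pre-incubated with test samples for 15 min at room temperature. NADPH regeneration system (1x final) initiates a 30-45 min dark reaction; luciferase detection reagent follows before luminescence reading.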

Experiment [9] in a line: qHTS Counterscreen for compound interference against the NCATS DSHEA and TCM libraries (AID 1919978). The conditions noted are these: firefly luciferase detection reagent interference, luminescence. In short, it runs like this: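 D-luciferin (1 uM final) or 100 mM potassium phosphate buffer alone was preincubated 15 min at RT with compounds (19.5 nM to 39.8 uM final). Luciferin detection reagent was then added and luminescence read after 30 min at RT.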

A number with no mark means an inactive call. Results filed as inconclusive are left out. Where a call stands in place of a potency, no number is given. Activity calls are given as the source filed them. Calls come from the whole dose curve; as a rule, active = well fitted curve in the direction sought with a large enough effect; inconclusive = small, poorly fitted or top-dose-only effect, or another doubt; inactive = no such curve, though single readings can be large; an effect the other way counts as inactive or inconclusive.

Cytochrome P450 1A2 (Homo sapiens), sequence (P05177 whole entry, looked up): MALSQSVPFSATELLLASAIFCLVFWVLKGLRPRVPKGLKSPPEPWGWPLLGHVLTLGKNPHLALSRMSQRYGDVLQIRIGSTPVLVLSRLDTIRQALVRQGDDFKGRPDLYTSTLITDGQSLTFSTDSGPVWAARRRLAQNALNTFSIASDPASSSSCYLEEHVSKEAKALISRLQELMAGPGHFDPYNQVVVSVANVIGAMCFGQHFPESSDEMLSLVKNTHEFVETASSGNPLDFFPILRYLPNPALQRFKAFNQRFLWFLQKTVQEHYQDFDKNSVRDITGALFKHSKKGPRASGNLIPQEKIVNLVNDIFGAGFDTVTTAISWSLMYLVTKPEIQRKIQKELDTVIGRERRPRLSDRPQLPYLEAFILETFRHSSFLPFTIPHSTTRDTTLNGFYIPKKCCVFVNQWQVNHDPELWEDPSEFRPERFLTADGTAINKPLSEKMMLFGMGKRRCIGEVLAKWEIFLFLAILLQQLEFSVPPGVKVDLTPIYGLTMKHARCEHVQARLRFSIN
Cytochrome P450 2C9 (Homo sapiens), sequence (P11712 whole entry, looked up): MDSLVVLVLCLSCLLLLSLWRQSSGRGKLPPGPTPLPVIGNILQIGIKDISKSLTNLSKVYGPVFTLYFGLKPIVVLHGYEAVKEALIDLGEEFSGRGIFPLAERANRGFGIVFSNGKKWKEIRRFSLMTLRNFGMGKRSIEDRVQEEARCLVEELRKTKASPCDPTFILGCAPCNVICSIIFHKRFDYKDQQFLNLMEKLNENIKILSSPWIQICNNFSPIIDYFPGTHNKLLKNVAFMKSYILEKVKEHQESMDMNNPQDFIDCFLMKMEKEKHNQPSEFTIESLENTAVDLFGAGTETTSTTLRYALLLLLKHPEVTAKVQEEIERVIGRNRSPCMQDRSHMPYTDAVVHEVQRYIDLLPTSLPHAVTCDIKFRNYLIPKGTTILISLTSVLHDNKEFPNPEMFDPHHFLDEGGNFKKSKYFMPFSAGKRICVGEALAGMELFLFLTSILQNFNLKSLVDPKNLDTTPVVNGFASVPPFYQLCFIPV
Cytochrome P450 3A4 (Homo sapiens), sequence (P08684 whole entry, looked up, canonical isoform): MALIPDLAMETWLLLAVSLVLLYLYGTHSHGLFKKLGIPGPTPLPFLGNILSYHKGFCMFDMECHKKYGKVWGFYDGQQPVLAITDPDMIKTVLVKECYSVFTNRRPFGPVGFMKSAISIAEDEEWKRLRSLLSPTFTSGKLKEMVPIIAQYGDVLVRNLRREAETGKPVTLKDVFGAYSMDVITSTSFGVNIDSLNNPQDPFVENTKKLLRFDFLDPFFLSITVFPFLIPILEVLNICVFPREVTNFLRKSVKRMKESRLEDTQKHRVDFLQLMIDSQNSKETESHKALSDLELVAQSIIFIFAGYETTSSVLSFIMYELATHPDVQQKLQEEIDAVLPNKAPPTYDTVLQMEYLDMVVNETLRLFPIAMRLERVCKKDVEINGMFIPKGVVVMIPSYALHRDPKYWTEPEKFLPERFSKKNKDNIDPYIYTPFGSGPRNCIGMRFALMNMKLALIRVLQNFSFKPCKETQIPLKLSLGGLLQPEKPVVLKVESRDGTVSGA
Cytochrome P450 2C19 (Homo sapiens), sequence (P33261 whole entry, looked up): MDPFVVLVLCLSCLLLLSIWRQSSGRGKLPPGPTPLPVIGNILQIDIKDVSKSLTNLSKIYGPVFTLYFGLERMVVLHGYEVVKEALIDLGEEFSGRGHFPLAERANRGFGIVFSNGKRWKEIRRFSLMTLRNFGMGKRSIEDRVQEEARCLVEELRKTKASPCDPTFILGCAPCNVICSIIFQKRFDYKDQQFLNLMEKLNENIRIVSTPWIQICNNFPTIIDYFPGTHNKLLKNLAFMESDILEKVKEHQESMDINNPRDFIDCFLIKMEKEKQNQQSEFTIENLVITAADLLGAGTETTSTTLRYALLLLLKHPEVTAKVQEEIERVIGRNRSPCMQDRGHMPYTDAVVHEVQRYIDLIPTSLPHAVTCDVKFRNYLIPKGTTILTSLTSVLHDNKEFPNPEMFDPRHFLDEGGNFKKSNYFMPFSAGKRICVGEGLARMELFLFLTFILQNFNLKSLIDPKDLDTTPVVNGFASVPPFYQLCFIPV
Cytochrome P450 2D6 (Homo sapiens), sequence (P10635 whole entry, looked up): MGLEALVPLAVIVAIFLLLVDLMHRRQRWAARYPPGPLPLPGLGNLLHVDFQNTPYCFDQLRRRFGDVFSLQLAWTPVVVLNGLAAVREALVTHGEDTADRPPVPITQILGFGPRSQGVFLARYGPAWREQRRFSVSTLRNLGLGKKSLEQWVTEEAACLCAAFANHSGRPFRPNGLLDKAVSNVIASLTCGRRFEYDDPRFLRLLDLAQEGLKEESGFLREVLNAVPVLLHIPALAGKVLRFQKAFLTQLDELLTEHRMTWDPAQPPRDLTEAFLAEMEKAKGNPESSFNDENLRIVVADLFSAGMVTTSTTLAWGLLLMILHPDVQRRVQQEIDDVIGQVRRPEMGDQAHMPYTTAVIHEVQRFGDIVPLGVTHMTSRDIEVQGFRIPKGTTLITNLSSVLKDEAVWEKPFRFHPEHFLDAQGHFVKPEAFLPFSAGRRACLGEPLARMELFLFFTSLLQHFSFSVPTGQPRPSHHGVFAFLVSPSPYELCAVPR

For the compound `CCc1nc(C(N)=O)c(Nc2ccc(N3CCC(N4CCN(C)CC4)CC3)c(OC)c2)nc1NC1CCOCC1`, the Potency entry in [1] and in experiment [2] was “inactive” each time.
As to `COC(=O)CC1(O)C(=O)Nc2ccccc21` (stereo not given), the Potency result in experiment [1] and in experiment [2] was “inactive” in each case.
With `CC(/C=C/C1(O)C(C)CC(O)CC1(C)C)OC1OC(CO)C(O)C(O)C1O` (stereo not given), the Potency entry in [1] and in experiment [2] was “inactive” each time.
For `CC(=O)N[C@H]1CCN(c2ccc(C3=NOC(CN[S+](=O)([O-])C(C)C)C3)cc2F)C1` (stereo not given in full), the Potency result in [1] and in [2] was “inactive” in each case.
Regarding `COC1=Cc2c(nc3n(c2=O)C(C)C(=O)NC3(O)C(C)C)OC=C1` (stereo not given), the Potency entry in experiment [1] and in [2] was “inactive” each time.
In the case of `CC(O)(CC(=O)O)CC(=O)O[C@@H]1[C@@H](O)[C@H](OCCc2ccccc2)O[C@H](CO)[C@H]1O` (stereo not given in full), the Potency entry in experiment [1] and in experiment [2] was “inactive” throughout.
Take `CC(C)CC(=O)OC[C@H]1O[C@@](COC(=O)CC(C)C)(O[C@H]2O[C@H](CO)[C@@H](O)[C@H](O)[C@H]2OC(=O)CC(C)C)[C@@H](OC(=O)CC(C)C)[C@@H]1O`: the Potency result in experiment [1] and in experiment [2] was “inactive” in each case.
On to `CC[C@H]1OC(=O)[C@H](C)[C@@H](OC2C[C@@](C)(OC)[C@@H](O)[C@H](C)O2)[C@H](C)[C@@H](OC2O[C@H](C)C[C@H](NC)[C@H]2O)[C@](C)(O)C[C@@H](C)CN(C)[C@H](C)[C@@H](O)[C@]1(C)O` (stereo not given in full), for which the Potency entry in experiment [1] and in [2] was “inactive” throughout.
Consider `Cc1cc(O)c(C(C)C)cc1O[C@@H]1O[C@H](CO)[C@@H](O)[C@H](O)[C@H]1O`, for which the Potency entry in [1] and in experiment [2] was “inactive” in each case.
Take `CC(=O)N1c2ccccc2C2(O)CC3C(=O)NC(CC(C)C)C(=O)N3C12` (stereo not given): the Potency result in [1] and in [2] was “inactive” each time.
As for `OCC1=CC[C@@H]2C=CO[C@@H](O[C@@H]3O[C@H](CO)[C@@H](O)[C@H](O)[C@H]3O)[C@H]12`, the Potency result in experiment [1] and in experiment [2] was “inactive” in each case.
In the case of `CC[C@H]1OC(=O)C[C@@H](O)[C@H](C)[C@@H](O[C@@H]2O[C@H](C)[C@@H](O)[C@H](N(C)C)[C@H]2O)[C@@H](CCN2C[C@H](C)C[C@H](C)C2)C[C@@H](C)C(=O)/C=C/C(C)=C/[C@@H]1CO[C@@H]1O[C@H](C)[C@@H](O)[C@@H](OC)[C@H]1OC`, the Potency result in [1] and in experiment [2] was “inactive” each time.
Consider `CC1(CO)CC[C@]2(C(=O)O[C@@H]3O[C@H](CO)[C@@H](O)[C@H](O)[C@H]3O)CC[C@]3(C)C(=CCC4[C@@]5(C)CC[C@H](O[C@@H]6O[C@H](C(=O)O)[C@@H](O)[C@H](O)[C@H]6O)C(C)(C)C5CC[C@]43C)C2C1` (stereo not given in full), for which the activity, negative = inhibition in experiment [1] was 2.96% [at 11.6 µM]. Besides, the redox activity (% of DA3003) in experiment [2] is 19.9% [at 11.5 µM].
For `COc1cc2c(cc1O)C1(OC)Cc3ccc4c(c3C1N(C)CC2)OCO4` (stereo not given), the Potency entry in experiment [1] and in [2] was “inactive” throughout.
`N#Cc1ccc2[nH]c(O)c(-c3ccc(CN4CCOCC4)cn3)c2c1`: the Potency entry in experiment [1] and in experiment [2] was “inactive” each time.
Consider `COCCCNCC1COc2ccccc2O1` (stereo not given), for which the Potency result in experiment [1] and in [2] was “inactive” each time.
Consider `CC1[C@@H](O)[C@@H](O)C2[C@]3(C)C(C[C@H]4OC(=O)[C@H](O)[C@]1(O)[C@@]24C)C(C)(O)C[C@H](O)[C@H]3O` (stereo not given in full), for which, in [2], the Potency entry is “inactive”.
As to `C=C1C(=O)OC2CC(C)=C(C(C)CCCO[C@@H]3O[C@H](CO)[C@@H](O)[C@H](O)[C@H]3O)C(O)C12` (stereo not given in full), the Potency result in [1] and in experiment [2] was “inactive” in each case.
For the compound `C[C@@H]1C(=O)O[C@H]2CC34[C@H]5C[C@@H](C(C)(C)C)C36[C@@H](OC(=O)[C@@H]6O)OC4(C(=O)O5)[C@]21O` (stereo not given in full), the Potency entry in experiment [2] was “inactive”.
Turning to `O=C(/C=C/c1ccc(O)cc1)O[C@H]1[C@@H]2C=CO[C@@H](O[C@@H]3O[C@H](CO)[C@@H](O)[C@H](O)[C@H]3O)[C@@H]2[C@@]2(CO)O[C@@H]12`, the Potency entry in [1] and in experiment [2] was “inactive” each time.
Consider `NCc1c[nH]c(=S)n1C1CCc2c(F)cc(F)cc2C1` (stereo not given), for which the Potency result in experiment [1] and in experiment [2] was “inactive” throughout.
For `OC[C@H]1O[C@@H](n2cnc3c2NC=NC[C@H]3O)C[C@@H]1O`, the Potency entry in [2] is “inactive”.
Same read-out and setting: next, `CCOC(=O)c1c(C)nn(-c2cccc([N+](=O)[O-])c2)c1C`: “inactive”.
In the case of `O=C(O)CCc1cc2ccoc2cc1O[C@@H]1O[C@H](CO[C@@H]2OC[C@](O)(CO)[C@H]2O)[C@@H](O)[C@H](O)[C@H]1O`, the Potency entry in experiment [1] and in experiment [2] was “inactive” each time.
Consider `C(#Cc1cccc(CN2CCOCC2)c1)CCN1CCCCC1`, for which the Potency entry in experiment [1] and in [2] was “inactive” each time.
On to `C=C1CCC2C(C)(C(=O)O)CC(O)CC2(C)C1CC/C(C)=C/C(=O)O` (stereo not given), for which the Potency result in experiment [1] and in experiment [2] was “inactive” each time.
Regarding `O=c1c2ccccc2nc2n1CCC2O` (stereo not given), the Potency result in [1] and in experiment [2] was “inactive” each time.
`Oc1cc(O)c2c(c1)OC(c1ccc(O)c(O)c1)C(O)C2` (stereo not given): the compound was called inactive in experiment [3], in experiment [4], in experiment [7] and in experiment [8]. Further, the Potency entry in experiment [5] and in [6] was “inactive” throughout. In addition, in experiment [9], the max response is 0.755%.
`NCc1ccc(OCCCc2sc(-c3ccc4c(c3)/C(=N/Nc3nc5ccccc5s3)CCC4)nc2C(=O)O)cc1`: the Potency result in [2] was “inactive”.
For `CC(=O)N(O)CCCCCN1C(=O)CCC1=O`, the Potency entry in [1] and in experiment [2] was “inactive” in each case.
